The results in this text go back to PubChem BioAssay (EPA / NIEHS).

“And” between values parts separate entries of the source, which are not always exact repeats. Equal entries are not always repeated. Results filed as inconclusive are left out. Some compounds were tested as several samples or in several runs, with calls that do not always agree. The source made the active and inactive calls. Rule for the calls, unless noted: active = hit-call score of the fitted dose curve at least 0.9, where 1 is the maximum; inconclusive = response in the unintended direction; inactive = score below 0.9.

Test [1] deals with chicken Estrogen Receptor (ERa), ESR1 (gene 396099) (UniProt P06212). Description: ATG_chERa_XSP2: Attagene TRANS-FACTORIAL Multi-Species (XSP2) HepG2 Assay for chicken Estrogen Receptor (ERa) (AID 2283817).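 Note: actives raise reporter signal above DMSO so AC50 reflects ER activation.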 In short, it runs like this:
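HepG2 cells transiently transfected with multiplexed GAL4-UAS reporter units expressing chimeric chicken ERa-Gal4; 24 h compound exposure. Reporter mRNA measured by RT-PCR with 6-FAM labelling, HpaI digestion and capillary electrophoresis; gain-of-signal fitted versus DMSO.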

Test [2] relates to zebrafish Estrogen Receptor (ER2b), gene 317733. As to the kind of experiment: ATG_zfER2b_XSP2: Attagene TRANS-FACTORIAL Multi-Species (XSP2) HepG2 Assay for zebrafish Estrogen Receptor (ER2b) (AID 2283823).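 Note: fitted upward as reporter gain over DMSO so potency reflects activation.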 In short, it runs like this:
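Cells used were HepG2, transiently transfected with chimeric nuclear receptor-Gal4 reporter units. After 24 h of chemical treatment, reporter transcripts were amplified by RT-PCR, labelled and sized by capillary electrophoresis, with induction analysed relative to DMSO.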

The subject of test [3] is frog Estrogen Receptor (ER2), gene 100174814. As to the kind of experiment: ATG_frER2_XSP2: Attagene TRANS-FACTORIAL Multi-Species (XSP2) HepG2 Assay for frog Estrogen Receptor (ER2) (AID 2283828). In short, it runs like this:
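Human liver HepG2, transient MRTU transfection (TRANS format, exogenous NR–Gal4). 24 h cpd exposure. Total RNA → RT → PCR → FAM label → HpaI cut → CE. Positive direction vs DMSO.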

Test [4] deals with Nuclear receptor subfamily 1 group I member 2 (Mus musculus) (UniProt O54915). Description: ATG_mPXR_XSP2: Attagene TRANS-FACTORIAL Multi-Species (XSP1) HepG2 Assay for mouse Pregnane X Receptor (PXR) (AID 2283831). The method, boiled down: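 Reporter transcripts were quantified by RT-PCR, FAM primer extension, HpaI digestion and capillary electrophoresis after 24 h of chemical exposure in transiently transfected HepG2 cells carrying chimeric receptor-GAL4 constructs; DMSO served as baseline.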
Nuclear receptor subfamily 1 group I member 2 (Mus musculus), sequence (O54915 whole entry, looked up, the tested form may be a part): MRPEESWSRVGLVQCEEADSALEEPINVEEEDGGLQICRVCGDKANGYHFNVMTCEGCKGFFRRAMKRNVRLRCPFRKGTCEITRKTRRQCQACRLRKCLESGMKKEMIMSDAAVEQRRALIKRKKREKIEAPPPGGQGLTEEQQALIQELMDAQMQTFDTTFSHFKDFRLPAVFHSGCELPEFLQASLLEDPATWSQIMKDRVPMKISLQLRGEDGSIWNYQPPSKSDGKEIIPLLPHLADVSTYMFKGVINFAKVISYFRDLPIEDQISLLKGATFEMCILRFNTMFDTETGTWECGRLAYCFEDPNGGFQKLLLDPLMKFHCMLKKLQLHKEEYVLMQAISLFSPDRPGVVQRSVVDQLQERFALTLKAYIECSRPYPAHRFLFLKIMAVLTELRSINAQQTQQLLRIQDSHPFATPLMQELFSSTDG

Test [5] relates to turtle Thyroid Hormone Receptor, alpha (TRa), gene 101949057. As to the kind of experiment: ATG_trTRa_XSP2: Attagene TRANS-FACTORIAL Multi-Species (XSP1) HepG2 Assay for turtle Thyroid Hormone Receptor, alpha (TRa) (AID 2283834).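 Note: hits raise reporter mRNA over the DMSO baseline so AC50 marks activators.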 The method, boiled down:
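Transfection of HepG2 with multiple reporter transcription units, then chemical dosing for 24 h. Total RNA was reverse-transcribed, reporter sequences PCR-amplified and FAM-labelled, then sized by capillary electrophoresis. DMSO served as baseline.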

Test [6] is described as follows: ATG_M_61_XSP2: Attagene TRANS-FACTORIAL Multi-Species (XSP2) HepG2 Assay for M61 Transcription Factor (Internal Marker) (AID 2283835; active = hit-call score of the fitted dose curve at least 0.9, where 1 is the maximum; inactive = score below 0.9;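 note: active means a rise in signal above the DMSO baseline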). The method, boiled down: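 HepG2 cells transiently transfected with multiple GAL4-UAS reporter units; 3 nM 6-alpha-fluorotestosterone and 1.5 nM norgestrel present to stimulate androgen receptor. After 24 h compound exposure, reporter mRNA measured by RT-PCR and capillary electrophoresis fluorescence, gain-of-signal versus DMSO baseline.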

In test [7] the target is frog Thyroid hormone Receptor alpha (TRa), thra-a (gene 397942) (UniProt P15204). As to the kind of experiment: ATG_frTRa_XSP2: Attagene TRANS-FACTORIAL Multi-Species (XSP2) HepG2 Assay for frog Thyroid hormone Receptor alpha (TRa) (AID 2283839).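 For AC50: AC50 reflects induction of frog TRa-driven reporter mRNA above DMSO baseline.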 In short, it runs like this: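 Transfect HepG2 with multiple reporter units (GAL4-UAS), dose chemical, incubate 24 h. Isolate RNA, reverse-transcribe, PCR-amplify reporter, label with 6-FAM by primer extension, digest with HpaI, run capillary electrophoresis; induction scored against DMSO.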
frog Thyroid hormone Receptor alpha (TRa), thra-a (gene 397942), sequence (P15204 whole entry, looked up, the tested form may be a part): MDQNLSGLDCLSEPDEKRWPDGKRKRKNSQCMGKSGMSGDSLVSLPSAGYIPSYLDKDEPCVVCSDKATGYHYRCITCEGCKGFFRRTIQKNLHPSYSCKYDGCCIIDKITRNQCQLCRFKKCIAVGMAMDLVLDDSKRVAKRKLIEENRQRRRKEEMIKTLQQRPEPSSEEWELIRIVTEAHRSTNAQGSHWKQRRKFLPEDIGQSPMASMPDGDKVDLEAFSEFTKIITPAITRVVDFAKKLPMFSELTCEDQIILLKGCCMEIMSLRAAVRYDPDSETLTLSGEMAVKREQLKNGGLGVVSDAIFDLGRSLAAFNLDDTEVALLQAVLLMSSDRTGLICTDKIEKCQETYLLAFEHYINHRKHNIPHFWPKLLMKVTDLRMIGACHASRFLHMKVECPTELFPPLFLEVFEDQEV

Test [8] has as its target human Thyroid hormone Receptor beta (TRb), THRB (gene 7068) (UniProt P10828). As to the kind of experiment: ATG_hTRb_XSP2: Attagene TRANS-FACTORIAL Multi-Species (XSP2) HepG2 Assay for human Thyroid hormone Receptor beta (TRb) (AID 2283840).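 Note: actives raise reporter mRNA so potency reflects agonist-like gain of signal.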 The method, boiled down:
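Transient transfection of human HepG2 with multi-species NR-Gal4/GAL4-UAS reporter constructs; 24 h compound treatment; RNA isolation, reverse transcription, PCR and HpaI digest; capillary electrophoresis of labeled fragments; activity fitted upward versus DMSO.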

For test [9], the system named is Sodium/Iodide Symporter (NIS), SLC5A5 (gene 6528). Description: CPHEA_Stoker_NIS_Inhibition_RAIU: CPHEA's Radioactive Iodide Uptake (RAIU) Assay for Sodium/Iodide Symporter (NIS) Inhibition, Stoker and Laws Labs (AID 2283841). In short, it runs like this: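 hNIS-HEK293T-EPA cells incubated 2 h at room temperature with compound (0.001–100 uM, 0.5% DMSO) and 329 pM final 125I in HBSS/10 mM HEPES, pH 7.4. Intracellular 125I counted; normalised to DMSO maximal uptake, triplicate, three biological replicates.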

A short description of test [10]: CPHEA_Stoker_NIS_Cytotoxicity: Cytotoxicity Assessment for CPHEA's Radioactive Iodide Uptake (RAIU) Assay for Sodium/Iodide Symporter (NIS) Inhibition, Stoker and Laws Labs (AID 2283897).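 For AC50: active means loss of ATP signal versus DMSO meaning cytotoxicity.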 The method, boiled down:
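hNIS-HEK293T-EPA cells, human NIS expressed in HEK293T, treated 2 h with chemicals (0.001–100 uM, 0.5% final DMSO). ATP content read by CellTiter-Glo luminescence; loss of signal analysed relative to DMSO.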

The subject of test [11] is chicken Androgen Receptor (AR), gene 422165. Description: ATG_chAR_XSP2: Attagene TRANS-FACTORIAL Multi-Species (XSP2) HepG2 Assay for chicken Androgen Receptor (AR) (AID 2283819).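 Note: hits raise reporter mRNA above DMSO so potency is for activation.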 In short, it runs like this:
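HepG2 cells transiently transfected with chicken AR–GAL4 chimeric reporter constructs, stimulated with 3 nM 6-alpha-fluorotestosterone plus 1.5 nM norgestrel, dosed 24 h. Reporter mRNA quantified by RT-PCR and capillary electrophoresis; gain of signal fitted versus DMSO.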

In test [12] the test system is frog Androgen Receptor (AR), gene 399456. As to the kind of experiment: ATG_frAR_XSP2: Attagene TRANS-FACTORIAL Multi-Species (XSP2) HepG2 Assay for frog Androgen Receptor (AR) (AID 2283824).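 Note: actives raise reporter signal above DMSO so AC50 reflects agonist-like induction.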 In short, it runs like this: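 HepG2 cells transiently transfected with GAL4-UAS reporter units and frog (Xenopus laevis) AR-Gal4 chimera; reporter mRNA measured 24 h after dosing by RT-PCR and capillary electrophoresis. Gain of signal fitted relative to DMSO baseline.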

Test [13] deals with zebrafish Androgen Receptor (AR), gene 100005148. As to the kind of experiment: ATG_zfAR_XSP2: Attagene TRANS-FACTORIAL Multi-Species (XSP2) HepG2 Assay for zebrafish Androgen Receptor (AR) (AID 2283825).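 Note: hits raise reporter mRNA above DMSO so AC50 reflects agonist-type gain.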 In short, it runs like this:
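Zebrafish AR–GAL4 chimera transiently expressed with GAL4-UAS reporter in HepG2 cells, co-stimulated with 3 nM 6-alpha-fluorotestosterone and 1.5 nM norgestrel; 24 h dosing, reporter mRNA read by RT-PCR/capillary electrophoresis versus DMSO.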

Test [14] deals with mouse Peroxisome Proliferator-activated Receptor gamma (PPARg), Pparg (gene 19016) (UniProt P37238). As to the kind of experiment: ATG_mPPARg_XSP2: Attagene TRANS-FACTORIAL Multi-Species (XSP2) HepG2 Assay for mouse Peroxisome Proliferator-activated Receptor gamma (PPARg) (AID 2283830).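 Note: hits are gains in reporter mRNA above DMSO so AC50 marks activation.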 The method, boiled down: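 HepG2 cells transiently transfected with GAL4-UAS reporter units for chimeric NR-Gal4 proteins including mouse PPARg, exposed 24 h; medium contained 3 nM 6-alpha-fluorotestosterone and 1.5 nM norgestrel. Reporter mRNA quantified by RT-PCR, HpaI digestion and capillary electrophoresis, vs DMSO.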
mouse Peroxisome Proliferator-activated Receptor gamma (PPARg), Pparg (gene 19016), sequence (P37238 whole entry, looked up, the tested form may be a part): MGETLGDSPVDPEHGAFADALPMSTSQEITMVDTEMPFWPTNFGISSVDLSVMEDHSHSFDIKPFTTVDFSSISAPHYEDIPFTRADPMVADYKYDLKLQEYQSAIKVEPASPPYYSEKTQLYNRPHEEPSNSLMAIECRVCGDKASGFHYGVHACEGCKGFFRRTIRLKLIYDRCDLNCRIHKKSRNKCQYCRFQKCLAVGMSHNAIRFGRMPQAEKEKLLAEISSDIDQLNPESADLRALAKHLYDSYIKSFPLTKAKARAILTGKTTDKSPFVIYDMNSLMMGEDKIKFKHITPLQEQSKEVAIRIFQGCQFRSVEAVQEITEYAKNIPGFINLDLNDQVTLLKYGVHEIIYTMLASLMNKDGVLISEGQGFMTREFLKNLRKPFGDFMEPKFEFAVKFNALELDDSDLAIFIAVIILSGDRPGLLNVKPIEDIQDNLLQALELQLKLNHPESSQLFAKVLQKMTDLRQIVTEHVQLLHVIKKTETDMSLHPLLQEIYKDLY

The target of test [15] is zebrafish Thyroid Hormone Receptor alpha (TRa), thraa (gene 30670) (UniProt Q98867). Description: ATG_zfTRa_XSP2: Attagene TRANS-FACTORIAL Multi-Species (XSP1) HepG2 Assay for zebrafish Thyroid Hormone Receptor alpha (TRa) (AID 2283832).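 Note: actives raise zebrafish TRa-Gal4 reporter transcript above DMSO baseline.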 In short, it runs like this: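 Transient transfection of human HepG2 with GAL4-UAS reporter units, then 24 h chemical treatment. RNA isolated, reverse-transcribed, PCR-amplified, FAM-labelled, HpaI-digested and run on capillary electrophoresis. Gain-of-signal relative to DMSO.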
zebrafish Thyroid Hormone Receptor alpha (TRa), thraa (gene 30670), sequence (Q98867 whole entry, looked up, the tested form may be a part): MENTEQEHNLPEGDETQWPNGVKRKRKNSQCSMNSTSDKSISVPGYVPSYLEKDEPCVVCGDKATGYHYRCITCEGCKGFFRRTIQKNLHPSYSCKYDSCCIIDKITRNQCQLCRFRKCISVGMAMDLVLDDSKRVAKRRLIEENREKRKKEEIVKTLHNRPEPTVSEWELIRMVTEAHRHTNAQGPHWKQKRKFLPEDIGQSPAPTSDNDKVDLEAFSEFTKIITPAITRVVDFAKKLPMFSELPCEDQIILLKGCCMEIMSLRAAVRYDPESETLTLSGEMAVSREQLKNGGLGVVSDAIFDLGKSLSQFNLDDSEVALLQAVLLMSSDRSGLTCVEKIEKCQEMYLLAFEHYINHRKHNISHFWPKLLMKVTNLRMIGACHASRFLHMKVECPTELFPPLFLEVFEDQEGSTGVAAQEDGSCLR

Test [16] concerns zebrafish Peroxisome Proliferator-activated Receptor gamma (PPARg), gene 557037. As to the kind of experiment: ATG_zfPPARg_XSP2: Attagene TRANS-FACTORIAL Multi-Species (XSP2) HepG2 Assay for zebrafish Peroxisome Proliferator-activated Receptor gamma (PPARg) (AID 2283833).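 Note: actives increase reporter signal over DMSO so AC50 reflects activation.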 In short, it runs like this:
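Multi-species TRANS format in HepG2, 24 h dosing; medium also contained 3 nM 6-alpha-fluorotestosterone and 1.5 nM norgestrel to stimulate androgen receptor. Zebrafish PPARg-GAL4 induced reporter mRNA was measured by RT-PCR/capillary electrophoresis.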

Test [17] concerns the target human Thyroid hormone Receptor alpha (TRa), THRA (gene 7067) (UniProt P10827). Description: ATG_hTRa_XSP2: Attagene TRANS-FACTORIAL Multi-Species (XSP2) HepG2 Assay for human Thyroid hormone Receptor alpha (TRa) (AID 2283838). The method, boiled down:
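HepG2 cells were transiently transfected with GAL4-UAS reporter units for chimeric human TRa-Gal4 and dosed for 24 hours, with 3 nM 6-alpha-fluorotestosterone and 1.5 nM norgestrel present. Reporter mRNA was quantified by RT-PCR, FAM labelling and capillary electrophoresis, with gain of signal fitted versus DMSO.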

Test [18] can be described thus: ATG_XTT_Cytotoxicity_XSP2: Cytotoxicity Assessment in the Attagene TRANS-FACTORIAL Multi-Species (XSP2) HepG2 Assay (AID 2283837). The method, boiled down:
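HepG2 cells, transiently transfected with multiple reporter constructs, exposed to chemical for 24 h. Cell number assessed with XTT fluorescence read-out; loss of signal fitted relative to DMSO.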

In test [19] the target is Estrogen receptor (Homo sapiens) (UniProt P03372). Description: ATG_hERa_XSP2: Attagene TRANS-FACTORIAL Multi-Species (XSP2) HepG2 Assay for human Estrogen Receptor (ERa) (AID 2283827). In short, it runs like this: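 HepG2 cells transiently transfected with multiplexed GAL4-UAS reporters driven by chimeric receptor-Gal4 proteins, dosed 24 h with 3 nM 6-alpha-fluorotestosterone and 1.5 nM norgestrel present. Reporter mRNA by RT-PCR and capillary electrophoresis; gain-of-signal fit versus DMSO.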
Estrogen receptor (Homo sapiens), sequence (P03372 whole entry, looked up, the tested form may be a part): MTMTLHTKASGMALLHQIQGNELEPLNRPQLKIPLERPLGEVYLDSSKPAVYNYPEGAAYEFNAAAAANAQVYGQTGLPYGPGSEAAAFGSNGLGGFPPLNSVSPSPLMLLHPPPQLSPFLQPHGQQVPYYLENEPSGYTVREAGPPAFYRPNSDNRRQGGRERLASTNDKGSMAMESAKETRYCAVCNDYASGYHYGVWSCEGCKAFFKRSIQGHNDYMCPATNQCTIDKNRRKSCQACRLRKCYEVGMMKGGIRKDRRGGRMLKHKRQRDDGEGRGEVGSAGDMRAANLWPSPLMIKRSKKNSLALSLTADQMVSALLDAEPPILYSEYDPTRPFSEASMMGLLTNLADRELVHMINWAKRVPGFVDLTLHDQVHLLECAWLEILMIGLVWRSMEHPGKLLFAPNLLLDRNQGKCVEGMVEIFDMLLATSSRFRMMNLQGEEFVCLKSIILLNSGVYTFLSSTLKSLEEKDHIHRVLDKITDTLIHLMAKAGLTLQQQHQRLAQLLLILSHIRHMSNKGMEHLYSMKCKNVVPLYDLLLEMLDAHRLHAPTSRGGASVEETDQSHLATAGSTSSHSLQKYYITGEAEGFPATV

human Thyroid hormone Receptor beta (TRb), THRB (gene 7068), sequence (P10828 whole entry, looked up, the tested form may be a part): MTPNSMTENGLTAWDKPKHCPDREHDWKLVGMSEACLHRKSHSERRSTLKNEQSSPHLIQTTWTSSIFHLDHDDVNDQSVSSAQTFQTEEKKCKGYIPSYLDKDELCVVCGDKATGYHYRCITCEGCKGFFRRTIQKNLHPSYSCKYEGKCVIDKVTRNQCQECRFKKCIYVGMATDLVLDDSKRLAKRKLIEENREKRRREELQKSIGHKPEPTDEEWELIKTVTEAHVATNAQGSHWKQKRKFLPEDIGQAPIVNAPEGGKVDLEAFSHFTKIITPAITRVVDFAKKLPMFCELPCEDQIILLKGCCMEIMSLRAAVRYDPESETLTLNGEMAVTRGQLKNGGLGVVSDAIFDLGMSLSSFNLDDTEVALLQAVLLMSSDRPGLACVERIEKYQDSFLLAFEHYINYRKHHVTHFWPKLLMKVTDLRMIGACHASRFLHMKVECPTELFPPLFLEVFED
human Thyroid hormone Receptor alpha (TRa), THRA (gene 7067), sequence (P10827 whole entry, looked up, the tested form may be a part): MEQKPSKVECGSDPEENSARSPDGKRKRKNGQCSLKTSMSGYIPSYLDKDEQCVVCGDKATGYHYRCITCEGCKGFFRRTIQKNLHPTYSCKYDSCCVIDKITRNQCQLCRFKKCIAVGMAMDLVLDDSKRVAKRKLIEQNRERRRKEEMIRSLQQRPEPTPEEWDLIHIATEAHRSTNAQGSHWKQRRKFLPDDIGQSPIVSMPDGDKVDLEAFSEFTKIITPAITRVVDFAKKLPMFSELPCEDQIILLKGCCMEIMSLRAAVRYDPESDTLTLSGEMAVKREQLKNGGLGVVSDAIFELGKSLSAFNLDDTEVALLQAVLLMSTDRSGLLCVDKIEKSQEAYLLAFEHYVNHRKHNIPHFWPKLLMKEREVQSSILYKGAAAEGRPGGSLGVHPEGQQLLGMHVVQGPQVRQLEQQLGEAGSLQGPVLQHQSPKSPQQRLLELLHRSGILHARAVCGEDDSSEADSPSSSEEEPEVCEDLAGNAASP
chicken Estrogen Receptor (ERa), ESR1 (gene 396099), sequence (P06212 whole entry, looked up, the tested form may be a part): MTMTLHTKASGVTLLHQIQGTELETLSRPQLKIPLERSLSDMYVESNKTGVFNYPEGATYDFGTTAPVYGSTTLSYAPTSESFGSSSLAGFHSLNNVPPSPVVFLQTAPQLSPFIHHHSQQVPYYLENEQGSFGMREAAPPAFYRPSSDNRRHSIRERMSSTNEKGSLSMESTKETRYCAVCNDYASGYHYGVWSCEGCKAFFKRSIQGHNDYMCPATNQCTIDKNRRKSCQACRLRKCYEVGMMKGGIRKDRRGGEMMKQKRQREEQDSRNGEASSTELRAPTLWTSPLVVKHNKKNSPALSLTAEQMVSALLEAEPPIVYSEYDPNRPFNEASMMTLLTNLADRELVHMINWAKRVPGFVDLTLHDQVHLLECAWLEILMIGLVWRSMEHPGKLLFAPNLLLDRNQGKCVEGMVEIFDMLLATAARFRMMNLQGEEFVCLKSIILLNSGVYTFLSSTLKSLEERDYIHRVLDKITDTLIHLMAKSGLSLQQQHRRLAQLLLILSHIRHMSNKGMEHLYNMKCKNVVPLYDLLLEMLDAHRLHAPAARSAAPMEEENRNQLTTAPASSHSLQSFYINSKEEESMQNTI

For `CC(C)(C)CC(C)(C)c1ccc(O)cc1`, the AC50 was 4.49 µM (active) in [1], 5.17 µM (active) in [2] and 4.83 µM (active) in test [3]. For the same compound, the compound was called inactive in test [4], in test [5], in test [6], in test [7], in test [8] and in [9]. In addition, the outcome in [10] was inactive.
Take `C[C@]12CCC(=O)C[C@@H]1CC[C@@H]1[C@@H]2CC[C@]2(C)[C@@H](O)CC[C@@H]12`: the result in [1], in test [2], in [13], in [14], in test [15] and in test [16] was inactive. For the same compound, the result in test [5], in test [6], in test [17] and in [7] was inactive. In addition, the AC50 in test [11] is 0.198 µM (active); in [12], 0.0457 µM (active); in test [8], 421 nM (active).
Turning to `Oc1ccc(-c2ccccc2)cc1`, the AC50 in [1] was 712 nM (active) and 200 nM (active); in test [2], 5.61 µM (active) and 3.05 µM (active); in [3], 1.75 µM (active) and 690 nM (active); in [14], 100 µM (active). The outcome in test [14], in test [4], in [15], in test [16], in test [5] and in [6] was inactive. Also, the call in test [18], in [17], in test [7] and in [8] was inactive.
As for `Cc1ccc2ccccc2c1C`, the result in test [9] was inactive.
Take `O=C1C(Cl)=C(Cl)C(=O)c2ccccc21`: the AC50 is 9.92 µM (active) in [9] and 50 µM (active) in test [10].
Consider `COP(=O)(OC)O/C(=C\Cl)c1cc(Cl)c(Cl)cc1Cl`, for which the half-maximal activity concentration (AC50) in test [1] is 4.9 µM (active); in test [2] it was 45.5 µM (active); in test [19] it was 9.68 µM (active); in test [14], 14.8 µM (active); in test [16], 47.3 µM (active). Also, the call in test [3], in test [15], in test [5], in test [6], in [7] and in test [8] was inactive. For the same compound, the outcome in test [9] and in [10] was inactive.
Turning to `O=C(O)C(F)(F)C(F)(F)C(F)(F)C(F)(F)C(F)(F)C(F)(F)C(F)(F)C(F)(F)C(F)(F)C(F)(F)F`, the outcome in test [9] was inactive.
For the compound `Oc1c(I)cc(I)cc1I`, the AC50 in test [1] was 2.58 µM (active); in test [2] it was 57.4 µM (active); in test [19], 3.11 µM (active); in test [14] it was 18 µM (active) and 14.1 µM (active); in test [4], 56.6 µM (active); in [15], 100 µM (active). The AC50 in test [16] was 26.1 µM (active) and 23.3 µM (active); in test [18], 69.1 µM (active); in [17], 26 µM (active); in test [7], 26.5 µM (active) and 25.7 µM (active); in [8], 56.1 µM (active) and 16.2 µM (active). Besides, the result in test [2], in test [4], in test [15], in [5] and in test [6] was inactive.

For orientation: AC50 means the midpoint of the concentration-response curve, whichever way the signal moves.
